# Potency and affinity values are given separately. Activity calls are given as the source filed them. Entries that show only a call come without a potency. No rule for the calls is given here.
# Target: Kelch-like ECH-associated protein 1 (Homo sapiens) + Nuclear factor erythroid 2-related factor 2 (Homo sapiens) (UniProt Q14145+Q16236)
# Assay: disruptors of Keap1 binding to Nrf2 peptide – biochemical, fluorescence polarization, cherry-picked samples, dose response (AID 588683);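 also: Kelch domain of Keap1 binding a fluorescein-labelled 9mer Nrf2 peptide; more negative means stronger inhibition of peptide binding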
# Conditions: plate reader; series mostly up to 26 µM
# Kelch-like ECH-associated protein 1 (Homo sapiens) + Nuclear factor erythroid 2-related factor 2 (Homo sapiens), sequence (Q14145 whole entry, looked up, the tested form may be a part): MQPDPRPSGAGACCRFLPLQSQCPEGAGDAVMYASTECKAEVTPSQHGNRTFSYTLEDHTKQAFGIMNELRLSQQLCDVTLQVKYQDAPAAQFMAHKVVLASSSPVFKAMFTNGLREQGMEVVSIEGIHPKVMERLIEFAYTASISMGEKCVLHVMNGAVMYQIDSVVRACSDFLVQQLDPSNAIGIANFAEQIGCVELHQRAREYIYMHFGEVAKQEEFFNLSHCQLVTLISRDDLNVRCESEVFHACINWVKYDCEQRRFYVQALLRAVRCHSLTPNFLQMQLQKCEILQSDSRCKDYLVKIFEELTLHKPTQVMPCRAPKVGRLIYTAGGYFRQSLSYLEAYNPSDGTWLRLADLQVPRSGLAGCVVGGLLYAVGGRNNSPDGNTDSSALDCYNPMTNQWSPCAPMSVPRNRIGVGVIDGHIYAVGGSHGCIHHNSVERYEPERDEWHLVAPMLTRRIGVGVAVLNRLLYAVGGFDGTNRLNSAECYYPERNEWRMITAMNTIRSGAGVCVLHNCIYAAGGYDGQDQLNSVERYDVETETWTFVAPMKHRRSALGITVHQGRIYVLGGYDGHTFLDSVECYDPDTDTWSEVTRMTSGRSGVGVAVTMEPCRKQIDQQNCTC
# Kelch-like ECH-associated protein 1 (Homo sapiens) + Nuclear factor erythroid 2-related factor 2 (Homo sapiens), sequence (Q16236 whole entry, looked up, the tested form may be a part): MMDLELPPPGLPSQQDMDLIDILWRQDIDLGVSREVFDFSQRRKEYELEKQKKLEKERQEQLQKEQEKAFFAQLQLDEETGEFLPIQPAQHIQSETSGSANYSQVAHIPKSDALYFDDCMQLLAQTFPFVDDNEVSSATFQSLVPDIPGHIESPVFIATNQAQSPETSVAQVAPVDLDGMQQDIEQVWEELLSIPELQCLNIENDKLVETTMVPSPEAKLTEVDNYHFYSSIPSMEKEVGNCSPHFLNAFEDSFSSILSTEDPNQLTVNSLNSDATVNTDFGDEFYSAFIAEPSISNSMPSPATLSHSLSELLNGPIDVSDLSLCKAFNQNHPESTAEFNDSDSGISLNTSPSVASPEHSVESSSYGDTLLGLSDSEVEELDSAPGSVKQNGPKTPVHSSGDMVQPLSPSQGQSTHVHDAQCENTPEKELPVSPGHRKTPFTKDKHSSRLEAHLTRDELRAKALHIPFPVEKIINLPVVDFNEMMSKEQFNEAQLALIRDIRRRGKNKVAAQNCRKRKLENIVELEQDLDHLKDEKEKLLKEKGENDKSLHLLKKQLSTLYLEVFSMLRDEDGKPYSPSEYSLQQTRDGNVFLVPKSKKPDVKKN
row,Structure (SMILES),outcome
1,COc1ccc(/C=c2\s/c(=C(/C#N)C(=O)NCc3ccco3)n(-c3ccccc3)c2=O)cc1,inactive
2,CC1Cc2cc(/C=C3/SC(N4CCC(C(N)=O)CC4)=NC3=O)ccc2O1 (stereo not drawn),inactive
3,O=C(O)c1cc(N2N=C(C(F)(F)F)/C(=C/C=C/c3ccco3)C2=O)ccc1Cl,inactive
4,CNS(=O)(=O)c1ccc2c3c(cccc13)C(=O)N2C,inactive
5,COC(=O)c1cc(C)nc2c1c(C)nn2-c1ccccc1,inactive
6,C=CCOc1ccc(CNc2ccc(NC(=O)CC(C)C)cc2)cc1OC,inactive
7,COCCCNc1nc(N)c([N+](=O)[O-])c(Nc2cc(OC)ccc2OC)n1,inactive
8,CCCCN1C(=O)/C(=C2/Sc3ccccc3N2C)S/C1=N\c1ncn[nH]1,inactive
9,CCCCCCOC(=O)C(C#N)c1nc2ccccc2nc1N1CCOCC1 (stereo not drawn),inactive
10,CC(C)(C)c1cc[n+](-c2[nH]c(=O)sc2/C=N/NC([S-])=Nc2ccccc2)cc1,inactive
11,CSc1nsc2nc(=O)c(/C=C3\C=Nc4ccccc43)c(N)n12,inactive
12,O=C(CN1C(=O)NC2(CCCC2)C1=O)Nc1ccc(C(F)(F)F)cc1,inactive
13,COc1ccc(OC)c(C(=O)c2coc3ccc(O)c(CN(C)C)c23)c1,inactive
14,Cc1sc2ccccc2[n+]1CC(=O)c1ccccc1,inactive
15,Cc1ccc(C2C3CN(C(C)C)CC=C3C(C#N)=C(N)C2(C#N)C#N)cc1 (stereo not drawn),inactive
16,COc1ccc(-c2cc(C(F)(F)F)c3c(N)c(C(=O)NCCSC)sc3n2)cc1,inactive
17,c1ccc(-c2cn3nc4c(nc3n2)CCCC4)cc1,inactive
18,Cc1cccc(C)c1NC(=O)CSc1nnc(-c2ccco2)c(-c2ccco2)n1,inactive

# Reference: PubChem BioAssay AID588683 (Broad Institute, 2011)
